Screens from PubChem BioAssay.
An excerpt weighted towards active compounds, which were near 1.4% of everything screened.
BCLXL inh – Bcl-xL (human) inhibition. Q07817. GST-Bcl-xL / FITC-Bim BH3 peptide fluorescence polarization. inhibition, % at 10.9 µM. hit rate 0.7% among 320,000;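 active = inhibition above the mean of all tested compounds plus 3 SD, cutoff set per campaign, cut at about 30% in these data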;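 note: 0% = DMSO wells and 100% = unlabeled Bim-BH3 peptide competitor; inhibitors lower millipolarization by displacing the labeled peptide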
Target sequence (Q07817 whole entry, looked up): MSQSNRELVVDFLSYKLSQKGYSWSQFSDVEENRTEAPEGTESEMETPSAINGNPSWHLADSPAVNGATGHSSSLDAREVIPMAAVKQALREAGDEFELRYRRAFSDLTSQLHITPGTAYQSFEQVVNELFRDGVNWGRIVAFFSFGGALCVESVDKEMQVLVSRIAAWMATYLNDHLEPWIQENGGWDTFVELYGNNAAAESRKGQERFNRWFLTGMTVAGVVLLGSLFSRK
GLD-1 TGE inh – GLD-1-TGE RNA interaction inhibition (C. elegans); Q17339; AID 2280; inhibition, % at 5.96 µM; hit rate 0.44% among 320,000; purified GLD-1 + fluorescein TGE RNA, fluorescence polarization;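 active = percent inhibition above a per-plate cutoff, the plate mean of test compounds plus 3 SD, cut at about 30% in these data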;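 note: 0% = DMSO wells with GLD-1 and probe and 100% = wells lacking GLD-1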
MEX-5 binding – C. elegans MEX-5 TCR-2 RNA binding activity; Q9XUB2; MEX-5/FITC-TCR2 RNA binding, fluorescence polarization; active compounds read low; activity score (negative = inhibition of binding), % at 10 µM; hit rate 0.38% among 300,000;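 active = inhibition past about -25% in most replicates, and total fluorescence under double the plate's negative control median, limit read from the data; inconclusive = replicates evenly split on the limit, or fluorescence at least double controls; inactive = too little inhibition in most replicates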;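 note: 0% = DMSO and -100% = 5 µM competing unlabeled TCR2 RNA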
EBV gp42 block – inhibitors of Epstein-Barr virus glycoprotein 42 | AID 1085 | Fluorescence polarization binding assay, mP read-out | inhibition, % (tested at 21.74 µM) | hit rate 0.42% among 220,000; in the data active = inhibition above about 50%
Target sequence (Q1HVG2 whole entry, looked up): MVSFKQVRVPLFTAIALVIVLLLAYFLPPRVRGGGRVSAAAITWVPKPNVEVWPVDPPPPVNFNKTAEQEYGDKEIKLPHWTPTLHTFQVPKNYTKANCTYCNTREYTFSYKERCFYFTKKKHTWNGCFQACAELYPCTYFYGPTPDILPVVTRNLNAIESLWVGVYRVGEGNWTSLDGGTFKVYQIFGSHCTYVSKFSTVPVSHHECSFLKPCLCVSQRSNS
E coli Lon inh – inhibitors of E. coli Lon protease. P0A9M0. purified E. coli Lon protease, fluorescence polarization. inhibition, % at 7.94 µM. hit rate 0.42% among 360,000. AID 602123; in the data active = inhibition above about 13%, passing the limit was not always enough;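 note: 0% = enzyme with probe and DMSO and 100% = no enzyme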
MCL1 BIM primary – inhibitors of human MCL1 binding to BIM-BH3 peptide; Q07820; GST-MCL1 / FITC-Bim-BH3 fluorescence polarization; inhibition, % at 10.9 µM; hit rate 0.68% among 320,000;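 active = inhibition above the mean inhibition of all tested compounds plus 3 SD, set per campaign, cut at about 40% in these data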;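 note: 0% = DMSO wells and 100% = unlabeled Bim-BH3 peptide control; higher means more loss of mP so more displacement of Bim peptide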
Bcl-xL conf – counter-screen for MCL1 inhibitors: confirmation of human Bcl-xL inhibitors | inhibition, % at 10.9 µM | shares compounds with MCL1 BIM primary | GST-Bcl-xL / FITC-Bim BH3 peptide FP binding | AID 2166 | hit rate 54% among 1,700;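 active = inhibition above a cutoff equal to the mean inhibition of all tested compounds plus 3 SD, cut at about 30% in these data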;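 note: 0% = DMSO wells and 100% = unlabeled Bim BH3 control peptide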
MCL1 BIM confirm – confirmation of human MCL1 and BIM-BH3 interaction inhibitors | shares compounds with MCL1 BIM primary | hit rate 61% among 1,700 | AID 2168 | GST-MCL1 / FITC-Bim-BH3 fluorescence polarization | inhibition, % at 10.9 µM;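 active = inhibition above the average of all tested compounds plus 3 SD, cut at about 40% in these data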;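 note: 0% = DMSO wells and 100% = unlabeled Bim-BH3 control peptide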
Starred values were filed as active, the others as inactive; ? = inconclusive; · = no result shown; + = active, no number.

SMILES	BCLXL inh	GLD-1 TGE inh	MEX-5 binding	EBV gp42 block	E coli Lon inh	MCL1 BIM primary	Bcl-xL conf	MCL1 BIM confirm
O=C(CCO)c1ccc(O)cc1	17	16	-18	10	-3	75*	37*	80*
CCc1ccc(CNC(=O)CCc2cn(C)c3ccccc23)cc1	2	-1	0	·	3	-6	·	·
Clc1ccccc1-c1ccc(CN2CCN(c3ccccc3)CC2)o1	4	3	0	-4	-2	133*	13	10
CN1CCc2c(sc(NC(=O)C3CCCN3S(=O)(=O)c3ccc(Cl)s3)c2C(N)=O)C1 (centres undefined)	8	7	1	·	-8	0	·	·
COc1ccc(/C=N/NC(=O)c2nn(-c3ccccc3)c(=O)c3c(N)scc23)cc1	25	5	3	-12	13	41*	12	2
CC(C)(C)OC(=O)N1C(=O)[C@](OC(=O)c2ccccc2)(c2ccc(F)cc2)c2ccccc21	·	·	·	·	-7	·	·	·
Cn1ccc(-c2ccccc2)n1	5	4	-1	-4	-4	5	·	·
Cc1ccc(CNc2ccc3c(c2)OCO3)cc1	139*	-7	-1	31	24*	159*	106*	135*
O=C(N/N=C/c1ccncc1)c1cc([N+](=O)[O-])cc([N+](=O)[O-])c1O	9	-1	-7	-15	-5	43*	12	49*
CCOC(=O)C1CCN(C(=O)CCc2nc3sc4c(c3c(=O)[nH]2)CCCC4)CC1	-4	-6	1	·	-17	-2	·	·
O=C(O)c1cccc2c1C(=O)c1ccc(N3CCCCC3)cc1S2(=O)=O	16	-11	·	·	-39	-2	·	·
Cc1ccc(CNC(=O)C2CCN(S(=O)(=O)c3c(C)noc3/C=C/N(C)C)CC2)cc1	-25	-20	-9	·	-53	-34	·	·
Cc1ncsc1CCC(=O)N1CCCC(C(=O)c2ccc3c(c2)OCO3)C1 (centres undefined)	0	6	0	6	-2	3	·	·
N#Cc1c(SCC(=O)Nc2nc3ccccc3s2)sc2c(O)cc(=O)[nH]c12	31*	1	·	·	-14	57*	26	72*
O=C1CCNc2cc3ccccc3cc21	112*	57*	-5	48	6	131*	114*	144*
CCS(=O)(=O)NCc1ccc2[nH]c3c(c2c1)CCCC3	59*	40*	0	12	·	73*	49*	70*
CCOC(=O)c1cc2c(=O)n3cccc(C)c3nc2n(CCCOC)c1=NC(=O)c1cccnc1	10	4	-3	9	-6	8	·	·
COc1ccc(/C=N/Nc2nonc2N)cc1	4	1	1	-12	9	3	·	·
CN1CCN(/N=C/c2c3ccccc3c(Cl)c3ccccc23)CC1	111*	77*	-1	21	2	127*	22	27
CC12CCC(=O)N1C(C(=O)N1CCN(c3ccc([N+](=O)[O-])cc3)CC1)CS2 (centres undefined)	·	2	·	·	-1	·	·	·
O=c1c(-c2ccccc2)n[nH]c2ccccc12	5	3	-3	2	-6	-6	·	·
C=CCN(CC=C)C(=S)Nc1cc(Cl)ccc1OC	3	2	2	-9	7	4	·	·
CS/C(Nc1cc(Cl)ccc1Cl)=C(/C#N)C(=O)c1ccco1	8	1	1	-4	2	54*	13	25
COc1ccc(OC)c(-c2c3cc(O)c(=O)cc-3oc3cc(O)c(O)cc23)c1	111*	76*	·	168*	+	118*	120*	133*
CC(C)CCOCC1CC2(CC(C)(c3csc(N)n3)OC2=O)C(=O)O1 (centres undefined)	-7	2	2	-10	-8	168*	3	-4
SMILES	BCLXL inh	GLD-1 TGE inh	MEX-5 binding	EBV gp42 block	E coli Lon inh	MCL1 BIM primary	Bcl-xL conf	MCL1 BIM confirm
CC(=O)Nc1ccc(S(=O)(=O)N(CC(=O)NCC2CCCO2)Cc2ccccc2Cl)cc1 (centres undefined)	·	·	·	·	1	·	·	·
CCCCn1c(N)c(N(CC(C)C)C(=O)CCCn2c(=O)oc3ccccc32)c(=O)[nH]c1=O	-1	3	2	·	1	-3	·	·
COc1ccccc1C1NC(=O)NC(C)=C1C(=O)OCC1CCCCC1 (centres undefined)	·	·	·	·	-1	·	·	·
O=C(C1CC(=O)N(c2ccc(F)cc2)C1)N1CCCCC1 (centres undefined)	5	1	2	·	-9	6	·	·
CCCCCCCCCCCCCCCC(=O)OC(CC(=O)O)C[N+](C)(C)C (centres undefined)	12	3	·	·	-1	85*	9	8
COC(=O)C1=COC(C)C2CN3CCc4c([nH]c5ccccc45)C3CC12 (centres undefined)	89*	48*	-18	19	3	91*	62*	80*
Cc1cc(C)c(S(=O)(=O)N2CCN(C(=O)C(C)Cn3cncn3)CC2)c(C)c1 (centres undefined)	4	1	0	·	-7	2	·	·
COc1cccc(-n2c(C)c3c(OC)cccc(=O)c3c2C)c1	30	17	-5	3	8	41*	17	15
Cc1ccc(NC(=O)COC(=O)[C@H](C)NC(N)=O)c(C)c1	-2	8	2	1	3	-4	·	·
NC(=O)C1CCN(C(=O)Nc2csc3ccccc23)CC1	2	1	3	-10	6	4	·	·
CC1=Nc2ccccc2/C1=C\c1nc(-c2ccc(C(F)(F)F)cc2)oc1O	60*	11	·	40	-152	58*	100*	126*
CC1CCCCC1NC(=O)C1CCN(S(=O)(=O)c2cccc3nonc23)CC1 (centres undefined)	4	11	1	·	5	6	·	·
Cc1csc(NC(=O)c2cc(-c3ccco3)nc3ccccc23)n1	19	-4	-1	36	-6	40*	21	60*
COc1ccc(N(C)C(=O)c2cc3c(s2)-c2ccccc2OC3)c(OC)c1	6	-2	-2	·	8	4	·	·
COc1ccc(C(=O)NCCN2C(=O)S/C(=C\c3cccnc3)C2=O)cc1[N+](=O)[O-]	-10	-3	-3	-25	-11	-12	·	·
Cc1ccc(/C=C2\SC(=S)N(/N=C/c3cc([N+](=O)[O-])ccc3O)C2=O)o1	27	4	0	-10	-2	66*	31*	61*
Nc1nn2c(-c3ccccc3)cc(=O)[nH]c2c1N=Nc1ccc(O)cc1	25	-6	-3	47	-17	64*	38*	74*
COc1cc(/C=C(\C#N)c2nc3ccccc3[nH]2)cc(Br)c1OCc1ccccc1	-7	-12	-2	-12	-26	-31	·	·
